# In PubChem BioAssay (NCATS):
# “And” between values parts separate entries of the source, which are not always exact repeats. Equal values may be shown once. Inconclusive results are not listed. The source made the active and inactive calls. The call rests on the fitted dose curve; in most records, active means well fitted cell-killing curve with a large enough effect; inconclusive means small, poorly fitted or top-dose-only effect, or effect the other way; inactive means no such curve, though single readings can be large or run the other way.
# Assay: Viability qHTS for spleen associated tyrosine kinase inhibitor (SYKi) naive MV4-11 cells (AID 1963823); further: nearly all actives have a fitted effect of over 40% in size
# Settings: MV4-11 AML viability, CellTiter-Glo luminescence, 72 h; series mostly up to 45 µM; viability (% of control): at the top concentration
# In short: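 SYK inhibitor-naive MV4-11 cells, 500 per well, exposed to compounds for 72 hr at 37 C, 5% CO2. Viability read as CellTiter-Glo luminescence after 10 min at room temperature.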
# Potency means the concentration at half of the fitted maximal effect.
Compound,viability (% of control),Potency
O=C(CCCl)NCCc1ccccc1,90.8% (inactive),
O=C(CO)[C@@H](O)[C@H](O)[C@@H](O)CO,105% (inactive),
Nc1ccc(C(=O)O)c(O)c1,86.9% (inactive),
Oc1cc(O)c2c(c1)O[C@H](c1ccc(O)c(O)c1)[C@H](O)C2,61.7% (inactive),
Nc1ccc(S(=O)(=O)Nc2cnc3ccccc3n2)cc1,61.7% (inactive),
CC(=O)N[C@@H](CC(C)C)C(=O)O,93.5% (inactive),
Cc1ccc(-c2nc(N)nc3c2nnn3Cc2cccc(CO[C@H]3CCOC3)n2)o1,61.2% (inactive),
Nc1ccc([N+](=O)[O-])c(C(F)(F)F)c1,77.8% (inactive),
CCCNC(C)(C)COC(=O)c1ccccc1,76.4% (inactive),
CCOCCOC(=O)/C=C/c1ccc(OC)cc1,62.3% (inactive),
COCc1c(-c2ccc(NC(=O)Nc3cc(C(F)(F)F)ccc3F)c(F)c2)c2c(N)ncnn2c1CN1CCOCC1,,10.5 nM (active)
C=C[C@H]1CN2CC[C@H]1C[C@@H]2[C@@H](O)c1ccnc2ccc(OC)cc12,74.7% (inactive),
CC(=O)Nc1ccc(C(=O)Nc2ccccc2N)cc1,,5.63 µM (active) and 4.68 µM (active)
COc1cccc2c1C(=O)c1c(O)c3c(c(O)c1C2=O)C[C@@](O)(C(=O)CO)C[C@@H]3O[C@H]1C[C@H](N)[C@H](O[C@@H]2CCCCO2)[C@H](C)O1,,750 nM (active)
OC1(c2ccc(Cl)c(C(F)(F)F)c2)CCN(CCCC(c2ccc(F)cc2)c2ccc(F)cc2)CC1,,2.66 µM (active) and 3.66 µM (active)
CCN1/C(=C/C(C)=O)Sc2ccc(OC)cc21,,9200 nM (active)
CCOC(=O)CCNc1cc(N2CCc3ccccc3CC2)nc(-c2ccccn2)n1,,4680 nM (active)
CCN(C(=O)c1ccccc1OC)c1cc2c(cc1N1CCNC[C@H]1C)n(C)c(=O)n2C,96.1% (inactive),
NS(=O)(=O)c1cc2c(cc1C(F)(F)F)NC(Cc1ccccc1)NS2(=O)=O (stereo not given),87.4% (inactive),
NC12CC3CC(CC(C3)C1)C2,,inactive

Compound,viability (% of control),Potency
C[C@]12CCCN1CC1=NNC(=O)c3cc(F)cc4[nH]c2c1c34,,2630 nM (active)
N=C(N)c1ccc2nc(-c3cc(CC(=O)N[C@@H](CC(=O)O)C(=O)O)cc(-c4cc(S(N)(=O)=O)ccc4O)c3O)[nH]c2c1,81.8% (inactive),
C(=C\c1ccccc1)/CN1CCN(C(c2ccccc2)c2ccccc2)CC1,84.9% (inactive),
N#Cc1ccc(C2CCCc3cncn32)cc1 (stereo not given),80.2% [at 17.3 µM] (inactive),
CC(C)CCCC(C)N (stereo not given),66% (inactive),
CCC(=C/[C@H](C)C/C=C/C(C)=C/[C@@H](C)C(=O)[C@@H](C)[C@H](O)[C@@H](C)C/C(C)=C/C(=O)O)/C=C/[C@@H]1OC(=O)C=C[C@@H]1C,,1.9 nM (active)
NC(=O)/C(=C/n1cnc(-c2cc(C(F)(F)F)cc(C(F)(F)F)c2)n1)c1cncnc1,,132 nM (active)
O=C(O)C(S)C(S)C(=O)O (stereo not given),85.6% (inactive),
CN1CCCN=C1/C=C/c1cccs1,76% (inactive),
Cn1cc(-c2c[nH]c3ncnc(N4CCOCC4)c23)cn1,,13200 nM (active)
COc1ccc(/C=C\c2cc(OC)c(OC)c(OC)c2)cc1O,,5.3 nM (active)
CCn1cc(C(=O)O)c(=O)c2cnc(N3CCCC3)nc21,74.1% [at 9.25 µM] (inactive),
COc1cccc2c1C(=O)c1c(O)c3c(c(O)c1C2=O)C[C@@](O)(/C(CO)=N/NC(=O)CCCCCN1C(=O)C=CC1=O)C[C@@H]3O[C@H]1C[C@H](N)[C@H](O)[C@H](C)O1,,132 nM (active)
CCCOc1ccn2c(C(C)=O)cc(-c3ccccc3S(C)(=O)=O)c2c1,,20900 nM (active)
O=C(CCCCCCNC(=O)c1cnc(N(c2ccccc2)c2ccccc2Cl)nc1)NO,,3320 nM (active)
O=C1NC(=O)/C(=C/c2ccc3nccc(-c4ccncc4)c3c2)S1,,461 nM (active) and 372 nM (active)
CN[C@H]1CC[C@@H](c2ccc(Cl)c(Cl)c2)c2ccccc21,,6610 nM (active)
CN(C)CCn1nnnc1SCC1=C(C(=O)O)N2C(=O)[C@@H](NC(=O)Cc3csc(N)n3)[C@H]2SC1,78.2% (inactive),
C[C@@H]1C(=O)OC2[C@H](O)[C@]34[C@H]5C[C@@H](C(C)(C)C)[C@]36[C@@H](OC(=O)[C@@H]6O)O[C@@]4(C(=O)O5)[C@]21O (stereo not given in full),96.3% (inactive),
COc1c(Nc2ncc(Cl)c(N[C@H]3[C@H](C(N)=O)[C@@H]4C=C[C@@H]3C4)n2)ccc2c1CCC(N1CCOCC1)CC2 (stereo not given in full),,130 nM (active)

# Assay: Viability qHTS for spleen associated tyrosine kinase inhibitor (SYKi) drug resistant MV4-11 cells (AID 1963824); further: nearly all actives have a fitted effect of over 35% in size
# Settings: SYKi-resistant MV4-11 viability, CellTiter-Glo, 72 h; series mostly up to 45 µM; viability, % of control: at the top concentration
# In short: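 CellTiter-Glo luminescence, read 10 min after reagent addition, reports viability after a 72 hr compound exposure. Cells are an MV4-11 line made resistant to SYK inhibition, seeded at 500 per well onto compound-containing plates.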
Compound,"viability, % of control",Potency
O=C(CCCl)NCCc1ccccc1,90.7% (inactive),
O=C(CO)[C@@H](O)[C@H](O)[C@@H](O)CO,115% (inactive),
Nc1ccc(C(=O)O)c(O)c1,71.9% (inactive),
Oc1cc(O)c2c(c1)O[C@H](c1ccc(O)c(O)c1)[C@H](O)C2,81.4% (inactive),
Nc1ccc(S(=O)(=O)Nc2cnc3ccccc3n2)cc1,79.2% (inactive),
CC(=O)N[C@@H](CC(C)C)C(=O)O,108% (inactive),
Cc1ccc(-c2nc(N)nc3c2nnn3Cc2cccc(CO[C@H]3CCOC3)n2)o1,,16.6 µM (active)
Nc1ccc([N+](=O)[O-])c(C(F)(F)F)c1,73.5% (inactive),
CCCNC(C)(C)COC(=O)c1ccccc1,79.1% (inactive),
CCOCCOC(=O)/C=C/c1ccc(OC)cc1,72.3% (inactive),
COCc1c(-c2ccc(NC(=O)Nc3cc(C(F)(F)F)ccc3F)c(F)c2)c2c(N)ncnn2c1CN1CCOCC1,,0.0164 µM (active)
C=C[C@H]1CN2CC[C@H]1C[C@@H]2[C@@H](O)c1ccnc2ccc(OC)cc12,84.2% (inactive),
CC(=O)Nc1ccc(C(=O)Nc2ccccc2N)cc1,,3.55 µM (active) and 3.72 µM (active)
COc1cccc2c1C(=O)c1c(O)c3c(c(O)c1C2=O)C[C@@](O)(C(=O)CO)C[C@@H]3O[C@H]1C[C@H](N)[C@H](O[C@@H]2CCCCO2)[C@H](C)O1,,3.35 µM (active)
OC1(c2ccc(Cl)c(C(F)(F)F)c2)CCN(CCCC(c2ccc(F)cc2)c2ccc(F)cc2)CC1,,2.99 µM (active) and 3.26 µM (active)
CCN1/C(=C/C(C)=O)Sc2ccc(OC)cc21,,8.2 µM (active)
CCOC(=O)CCNc1cc(N2CCc3ccccc3CC2)nc(-c2ccccn2)n1,,5.25 µM (active)
CCN(C(=O)c1ccccc1OC)c1cc2c(cc1N1CCNC[C@H]1C)n(C)c(=O)n2C,92.4% (inactive),
NS(=O)(=O)c1cc2c(cc1C(F)(F)F)NC(Cc1ccccc1)NS2(=O)=O (stereo not given),93.6% (inactive),
NC12CC3CC(CC(C3)C1)C2,,inactive

Compound,"viability, % of control",Potency
C[C@]12CCCN1CC1=NNC(=O)c3cc(F)cc4[nH]c2c1c34,,6.61 µM (active)
N=C(N)c1ccc2nc(-c3cc(CC(=O)N[C@@H](CC(=O)O)C(=O)O)cc(-c4cc(S(N)(=O)=O)ccc4O)c3O)[nH]c2c1,84.9% (inactive),
C(=C\c1ccccc1)/CN1CCN(C(c2ccccc2)c2ccccc2)CC1,87.5% (inactive),
N#Cc1ccc(C2CCCc3cncn32)cc1 (stereo not given),6.8% [at 17.3 µM] (inactive),
CC(C)CCCC(C)N (stereo not given),56.7% (inactive),
CCC(=C/[C@H](C)C/C=C/C(C)=C/[C@@H](C)C(=O)[C@@H](C)[C@H](O)[C@@H](C)C/C(C)=C/C(=O)O)/C=C/[C@@H]1OC(=O)C=C[C@@H]1C,,0.0021 µM (active)
NC(=O)/C(=C/n1cnc(-c2cc(C(F)(F)F)cc(C(F)(F)F)c2)n1)c1cncnc1,,0.235 µM (active)
O=C(O)C(S)C(S)C(=O)O (stereo not given),77.4% (inactive),
CN1CCCN=C1/C=C/c1cccs1,81.1% (inactive),
Cn1cc(-c2c[nH]c3ncnc(N4CCOCC4)c23)cn1,,14.8 µM (active)
COc1ccc(/C=C\c2cc(OC)c(OC)c(OC)c2)cc1O,,0.0047 µM (active)
CCn1cc(C(=O)O)c(=O)c2cnc(N3CCCC3)nc21,103% [at 9.25 µM] (inactive),
COc1cccc2c1C(=O)c1c(O)c3c(c(O)c1C2=O)C[C@@](O)(/C(CO)=N/NC(=O)CCCCCN1C(=O)C=CC1=O)C[C@@H]3O[C@H]1C[C@H](N)[C@H](O)[C@H](C)O1,,0.186 µM (active)
CCCOc1ccn2c(C(C)=O)cc(-c3ccccc3S(C)(=O)=O)c2c1,,14.8 µM (active)
O=C(CCCCCCNC(=O)c1cnc(N(c2ccccc2)c2ccccc2Cl)nc1)NO,,2.63 µM (active)
O=C1NC(=O)/C(=C/c2ccc3nccc(-c4ccncc4)c3c2)S1,,820 nM (active) and 525 nM (active)
CN[C@H]1CC[C@@H](c2ccc(Cl)c(Cl)c2)c2ccccc21,,7.42 µM (active)
CN(C)CCn1nnnc1SCC1=C(C(=O)O)N2C(=O)[C@@H](NC(=O)Cc3csc(N)n3)[C@H]2SC1,97.8% (inactive),
C[C@@H]1C(=O)OC2[C@H](O)[C@]34[C@H]5C[C@@H](C(C)(C)C)[C@]36[C@@H](OC(=O)[C@@H]6O)O[C@@]4(C(=O)O5)[C@]21O (stereo not given in full),93.2% (inactive),
COc1c(Nc2ncc(Cl)c(N[C@H]3[C@H](C(N)=O)[C@@H]4C=C[C@@H]3C4)n2)ccc2c1CCC(N1CCOCC1)CC2 (stereo not given in full),,0.366 µM (active)
